Structures are written as SMILES.

In ChEMBL document CHEMBL3433997, “St. Jude Leishmania screening dataset” (2016) one finds inhibition data, which are given here for 11 molecules.

Holding throughout (format): functional
Test [1] deals with Solute carrier family 2, facilitated glucose transporter member 1 (Homo sapiens) (UniProt P11166). As to the kind of experiment: ST_JUDE_LEISH: Cytotoxicity at 2uM final concentration against transgenic Leishmania Mexicana promastigotes LmGLUT1 that are glucose transport deficient and complemented with the human glucose transporter GLUT1. Activity is measured by DNA content using SYBR green in vitro.
Sequence of Solute carrier family 2, facilitated glucose transporter member 1 (Homo sapiens) (P11166 whole entry): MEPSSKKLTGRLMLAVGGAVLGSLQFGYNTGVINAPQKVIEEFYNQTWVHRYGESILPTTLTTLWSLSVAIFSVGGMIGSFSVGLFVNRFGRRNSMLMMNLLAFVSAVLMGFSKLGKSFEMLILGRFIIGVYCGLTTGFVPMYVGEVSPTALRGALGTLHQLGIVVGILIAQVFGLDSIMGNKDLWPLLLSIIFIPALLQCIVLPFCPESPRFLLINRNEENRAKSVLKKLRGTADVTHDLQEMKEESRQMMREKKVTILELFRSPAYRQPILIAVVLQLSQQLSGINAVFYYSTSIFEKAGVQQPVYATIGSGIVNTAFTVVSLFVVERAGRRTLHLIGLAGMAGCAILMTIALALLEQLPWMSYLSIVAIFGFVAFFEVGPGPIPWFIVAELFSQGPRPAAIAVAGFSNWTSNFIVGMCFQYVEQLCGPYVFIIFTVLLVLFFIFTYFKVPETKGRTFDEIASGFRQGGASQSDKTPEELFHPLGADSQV

Test [2] concerns the target Hexose transporter 1 (Plasmodium falciparum) (UniProt O97467). As to the kind of experiment: ST_JUDE_LEISH: Cytotoxicity at 2uM final concentration against transgenic Leishmania Mexicana promastigotes LmPfHT that are glucose transport deficient and complemented with the Plasmodium falciparum hexose transporter. Activity is measured by DNA content using SYBR green in vitro.

The target of test [3] is Glucose transporter (Leishmania mexicana) (UniProt O61059). As to the kind of experiment: ST_JUDE_LEISH: Cytotoxicity at 2uM final concentration against transgenic Leishmania Mexicana promastigotes LmGT2 that are glucose transport deficient and complemented with the L. Mexicana glucose transporter 2. Activity is measured by DNA content using SYBR green in vitro.

For `COc1ccc(CNC(=O)Nc2cc3cc(-c4ccc(CN(C)C)cc4)ccc3n3c(C)nnc23)cc1`, the inhibition in test [1] came out at 4.84%; in test [2], 2.93%; in test [3], 3.32%.
In the case of `O=S(=O)(c1ccc(OC(F)(F)F)cc1)C1CC2CCC(C1)N2S(=O)(=O)c1ccc(Cl)c(C(F)(F)F)c1` (stereo not drawn), the inhibition in test [1] stood at 11.6%; in test [2], 12.9%; in test [3], 10.4%.
On to `O=C(NCCCCCN1CCCN(C(=O)Nc2ccc(F)c(C(F)(F)F)c2)CC1)C1CC1c1ccc(Cl)c(Cl)c1` (stereo not drawn), for which the inhibition in test [1] amounted to 2.53%; in test [2] it was 2.1%; in test [3], 0.2%.
As for `COc1cc(C(=O)NCc2nn(CCN3CCC(N4CCCC4)CC3)cc2-c2ccc(Cl)c(Cl)c2)cc(OC)c1OC`, the figures for the inhibition in test [1], in test [2] and in test [3] were -2.77%, 3.08% and 3.75%, respectively.
For `O=C(/C=C/c1ccc(Cl)c(Cl)c1)NCCCCCN1CCCC(C(=O)Nc2ccc(F)c(Cl)c2)C1` (stereo not drawn), in that order: 3.02%, 5.25% and 4.87%.
Consider `COc1ccc(-c2ccc(NC(=O)c3cccc(F)c3)cc2)cc1CNC(C)C`, for which the results for the inhibition in test [1], in test [2] and in test [3] were 0.72%, -0.6% and -2.2%, respectively.
On to `CCC(C)NC(=O)CN1CN(c2ccccc2)C2(CCN(C(=O)c3ccc(C(C)(C)C)cc3)CC2)C1=O` (stereo not drawn), for which the inhibition in test [1] worked out at 3.34%; in test [2] it was 2.77%; in test [3], 1.7%.
With `C=CCOC(=O)N1CCC(CNCc2cccc(-c3cccc(-c4nc5cc(F)ccc5[nH]4)c3)c2)C1` (stereo not drawn), the inhibition in test [1] was 1.39%; in test [2] it was 0.9%; in test [3], -0.93%.
`CN(C)Cc1ccc(CNC2CCN(Cc3ccccc3Cl)CC2)cc1`: the inhibition turned out to be 18.4% in test [1], 13.8% in test [2] and 13.4% in test [3].
On to `CC(=O)Nc1ncc(C(=O)Nc2cccc(-c3ccc(-c4nc5cc(F)ccc5[nH]4)cc3)c2)s1`, for which the results for the inhibition in test [1], in test [2] and in test [3] were 4.02%, 1.84% and 2.62%, respectively.
`c1ccc(CN2CCC(NCc3ccc(-c4ccc(CNC5CCCC5)cc4)cc3)CC2)cc1`: the inhibition in test [1] was determined as 1.73%; in test [2] it was 1.09%; in test [3], 0.48%.

As usually defined, the inhibition is the drop in the measured response relative to a control, in per cent.
